In all, about 1,100 compounds went through this assay and fewer than 10 were called active. The call rests on the fitted dose curve; in most records, active means well fitted curve in the direction sought with a large enough effect; inconclusive means small, poorly fitted or top-dose-only effect, or another doubt; inactive means no such curve, though single readings can be large or run the other way. A selection follows.

The experiment is described as follows: qHTS for Inhibitors of PI5P4K: ADP-Glo counter assay. Particulars: ADP-Glo detection counter-screen, luciferase luminescence, no enzyme; series mostly up to 76.9 µM. The source says:
In addition to finding PI5P, we discovered the type II phosphatidylinositol 5-phosphate 4-kinase (PI5P4K) family (alpha, beta, gamma isoforms) that catalyze the conversion of PI5P to PI(4,5)P2. Alternatively, PI(4,5)P2 can also be synthesized through phosphatidylinositol-4-phosphate (PI4P) by the type I phosphatidylinositol 4-phosphate 5-kinases (PI4P5K). These PI5P4K enzymes therefore represent one way by which cells can regulate endogenous PI5P levels and play important roles in insulin signaling and in stress responses. […] A qHTS PI5P4K-alpha ADP-Glo assay was developed to identify specific modulators of human PI5P4K, phosphatidylinositol-5-phosphate 4-kinase (Type II PIPK). This assay was screened against the MLSMR containing ~400,000 small molecules (PubChem AID 652105). To confirm that the hits were not interacting with the detection enzyme system, a 1536-well counterscreen against the ADP-Glo kit (Promega) was utilized, as described in Davis et al., 2013 [1]. For this assay, an ATP/ADP mix of 80% ATP and 20% ADP was used to mimic the PI5P4K-alpha enzyme reaction. […] Therefore, true inhibitors of PI5P4K-alpha should have no activity in this assay. Davis et al., PLoS One. 2013;8(1):e54127. NIH Chemical Genomics Center [NCGC] NIH Molecular Libraries Probe Centers Network [MLPCN] MLPCN Grant: MH096575 Assay Submitter (PI): Atsuo Sasaki, Beth Israel Deaconess Medical Center
Two micoliter of assay buffer (0.038 M HEPES pH 7.4, 0.28 mM EGTA, 0.1% CHAPS, 7.5% DMSO) was dispensed into Greiner white solid bottom 1536-well assay plates. Compounds were then transferred via Kalypsys pin tool equipped with 1536-pin array (10 nL slotted pins, V&P Scientific, San Diego, CA). Next, 1 uL of ATP / ADP mix (4 uM ATP / 1 uM ADP final concentrations in 20 mM HEPES pH 7.4, 60 mM MgCl2, and 0.1% CHAPS) was added for a total reaction volume of 3 uL. The plates were incubated at room temperature for 60 minutes. To detect the activity, 2 uL of ADP-Glo reagent 1 was added to each well followed by 45 min room temperature incubation. Then, 4 uL of ADP-Glo reagent 2 was added to each well and the plates were incubated further for 30 min at room temperature. Finally, luminescence signal was detected using the PerkinElmer ViewLux plate reader (30 sec exposure). The data was normalized to control wells with 20% ADP / 80% ATP and wells with 100% ATP.
(In general: In qHTS, concentration-response curves come from the screen itself.)
For `Cc1cnc(NC(=O)CSc2c(Cl)cccc2Cl)s1`, the outcome was inactive.
The entry for `Cc1cc(=O)n2[nH]c(-c3sccc3-n3c(C)ccc3C)cc2n1` is “inactive”; for `O=C(Cc1cccs1)N(CC1CCCO1)C1(C(=O)NC2CCCCC2)CCCCC1` (stereo not given) it is “inactive”; for `CCOC(=O)C1Nc2ccc(C(F)(F)F)cc2C2C=CCC12` (stereo not given) it is “inactive”.
The entry for `O=C1CC(c2ccccc2)=NN1c1ccc([N+](=O)[O-])cc1` is “inactive”; for `CC(=O)N1c2ccc(S(=O)(=O)NCCC(=O)N(C)C3CCCCC3)cc2CC1C` (stereo not given) it is “inactive”; for `O=C(COc1ccc(-n2cnnn2)cc1)Nc1ccccc1Cl` it is “inactive”.
The entry for `Cc1cccnc1NC(=O)CSc1nnc(COc2ccc(C(C)C)cc2)n1C` is “inactive”; for `O=C(Nc1ccc(S(=O)(=O)Nc2nccs2)cc1)c1cc(-c2ccncc2)nc2ccccc12` it is “inactive”; for `Cc1csc(=O)n1CCC(=O)OCC(=O)Nc1ccc(N2CCOCC2)cc1` it is “inactive”.
With `CCC(c1nnnn1Cc1ccco1)N(CCc1ccccc1)Cc1cc2ccc(OC)cc2[nH]c1=O` (stereo not given), the outcome was inactive.
Next, `Cc1ccc(C(c2nnnn2CS(=O)(=O)c2ccc(C)cc2)N2CCC(C)CC2)cc1` (stereo not given): “inactive”.
The entry for `COc1cccc2c(C)c(C(=O)O)[nH]c12` is “inactive”.
Consider `CC(CNC(=O)c1ccc(Br)o1)NC(=O)c1ccc(Br)o1` (stereo not given), for which the result was inactive.
Next, `Cc1ccc(Cc2c(-c3ccco3)nc3ccc(Cl)cn23)cc1`: “inactive”; `OCCNc1nc(Nc2ccc(Cl)c(Cl)c2)nc2ccccc12`: “inactive”; `O=C(c1cc(-c2ccco2)nc2ccccc12)N(Cc1nnc(-c2ccc(Cl)cc2)o1)C1CC1`: “inactive”.
The entry for `O=C(c1cc2c(s1)CCC2)N1CCN(c2ccccc2)CC1` is “inactive”; for `O=C(c1cccnc1)N(c1cc2sc(=O)oc2c2ccccc12)S(=O)(=O)c1ccccc1` it is “inactive”; for `COc1ccc(C(=O)N2CCC(C(=O)Nc3ccc(C)cc3)CC2)cc1` it is “inactive”.
The entry for `COc1ccc(OCCCC(=O)Nc2nnc(C3CCCO3)s2)cc1` (stereo not given) is “inactive”.
`Cc1cc(NC(=O)Nc2ccccc2[N+](=O)[O-])no1`: the compound was called inactive.
The entry for `O=c1oc2cc(O)ccc2cc1-c1ccc(F)cc1` is “inactive”.
For the compound `COCCNC(=O)Nc1ccc2nc(-c3ccco3)c(-c3ccco3)nc2c1`, the result was inactive.
Next, `COc1ccc(S(=O)(=O)/N=C2\C=C(NS(=O)(=O)c3ccccc3)C(=O)c3ccccc32)cc1`: “inactive”; `COc1ccc(CCCc2nnc(SCc3nc4ccccc4c(=O)[nH]3)n2C)cc1`: “inactive”; `CCOC(=O)c1cc2c(=O)[nH]c(C(Cl)(Cl)Cl)nc2o1`: “inactive”.
Next, `OCCCNc1nccc(-c2cc(Nc3cccc(Cl)c3)ncn2)n1`: “inactive”; `O=S(=O)(Nc1ccc2cn[nH]c2c1)c1ccccc1`: “inactive”; `COc1cccc(C(=O)Nc2nc3ccc(S(C)(=O)=O)cc3s2)c1`: “inactive”.
Next, `O=c1[nH]c2ccccc2n2c(-c3ccccc3)nnc12`: “inactive”; `O=C(Cn1cnc2c(OCc3ccccc3)ncnc21)NCc1nc2ccccc2[nH]1`: “inactive”; `O=C(Nc1nc(-c2ccncc2)cs1)C1COc2ccccc2O1` (stereo not given): “inactive”.
In the case of `COc1cc(=O)[nH]c(=O)n1C(=O)Cc1ccccc1`, the call was inactive.
Next, `COc1ccc(-c2cc(C(=O)Nc3ccccc3O)c3ccccc3n2)cc1`: “inactive”.
Regarding `Cc1cccc(C)c1NC(=O)C(c1ccc(C(F)(F)F)cc1)n1c(=O)c(-c2ccco2)nc2ccccc21` (stereo not given), the outcome was inactive.
Turning to `O=C(NC1CCCCC1)C(c1cc2ccccc2o1)n1c(=O)c(-c2ccco2)nc2ccccc21` (stereo not given), the compound was classed as inactive.
The entry for `COc1ccc(C(CNC(=O)c2ccc(OCc3cscn3)cc2)N2CCCC2)cc1` (stereo not given) is “inactive”; for `Cc1cc2nc(-c3ccco3)c(Cc3cccc(F)c3)n2c(C)c1Br` it is “inactive”; for `O=C(CCNS(=O)(=O)c1ccc(Br)s1)NCc1ccccc1Cl` it is “inactive”.
As for `C[C@H](NC(=O)c1nc[nH]c1C(=O)N[C@@H](C)C(=O)OC(C)(C)C)C(=O)OC(C)(C)C`, the outcome was inactive.
Next, `CC(Oc1ccc(F)cc1)C(=O)N1CCN(c2ncccn2)CC1` (stereo not given): “inactive”; `Cn1c(SCC(=O)Nc2ccc(Cl)cc2)nc(O)cc1=O`: “inactive”; `Cc1ccc(Cn2c(C)nc3c(c2=O)c2nc4ccccc4nc2n3Cc2ccco2)cc1`: “inactive”.
The entry for `O=C(COC(=O)c1ccccc1O)NCc1ccco1` is “inactive”.

(Values after PubChem BioAssay AID743285 (National Center for Advancing Translational Sciences (NCATS), 2014).)
